# Experimental data reported in PubChem BioAssay.
# Values without a mark were called inactive. The rule behind the calls is not given here. Where a SMILES comes first, the peptide text is derived from it. The star is where a group is joined. Cbz = O=C(OCc1ccccc1)*
# System: Aerobactin synthetase IucA (Klebsiella pneumoniae hvKP1)
# Experiment: Biochemical IucA enzyme inhibition primary screen of the Spectrum library (AID 1346200);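 note: 100% = wells without compound and 0% = wells lacking enzyme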
# Conditions: malachite green pyrophosphate, A620, at 8 µM, active compounds read low
row,SMILES,activity remaining [%]
1,O=C1CC2OCC=C3CN4CC[C@]56c7ccccc7N1C5[C@H]2[C@H]3CC46 (stereo not given in full),121
2,C[C@H]1O[C@@H](O[C@H]2[C@@H](O)C[C@H](O[C@H]3[C@@H](O)C[C@H](O[C@H]4CC[C@]5(C)C6CC[C@]7(C)[C@@H](C8=CC(=O)OC8)CC[C@]7(O)C6CC[C@@H]5C4)O[C@@H]3C)O[C@@H]2C)C[C@H](O)[C@@H]1O (stereo not given in full),121
3,CC12CCCCC1(Br)[N+](=O)N2[O-] (stereo not given),108
4,CO[C@H]1[C@H](O)[C@H](O[C@H]2CC[C@]3(C)C4CC[C@]5(C)C(C6=CC(=O)OC6)CC[C@]5(O)C4CC[C@@H]3C2)O[C@@H](C)[C@@H]1O (stereo not given in full),93.6
5,COc1ccc2c(c1OC)C(=O)O[C@H]2[C@H]1c2cc3c(cc2CCN1C)OCO3,127
6,COc1ccc2c(c1)[C@]13CCCC[C@H]1[C@H](C2)N(C)CC3,115
7,COc1ccc2c(c1OC)C(=O)O[C@@H]2[C@@H]1c2cc3c(cc2CCN1C)OCO3,113
8,C/C=C(\C)C(=O)O[C@H]1C[C@@H](OC(C)=O)[C@@]2(C(=O)OC)CO[C@@H]3C2[C@]12CO[C@](O)(C(=O)OC)[C@H]2[C@](C)(C12O[C@@]1(C)[C@H]1C[C@@H]2OC2OC=C[C@@]21O)[C@@H]3O (stereo not given in full),89
9,C=C[C@@H]1C2=CCOC(=O)C2=CO[C@H]1O[C@@H]1O[C@H](CO)[C@@H](O)[C@H](O)[C@H]1O,126
10,CNC(C)[C@@H]1CC[C@@H](N)[C@@H](OC2[C@@H](N)C[C@@H](N)[C@H](OC3OC[C@](C)(O)[C@H](NC)[C@H]3O)[C@H]2O)O1 (stereo not given in full),116
11,C[C@@H]1CC[C@H]2[C@@H](C)C(=O)O[C@@H]3OC4(C)CC[C@@H]1[C@]32OO4,86.3
12,O=C(NC(=O)c1ccccc1Cl)Nc1ccc(OC(F)(F)F)cc1,118
13,O=c1ccc2c(O)c3ccoc3cc2o1,96.6
14,C=C1C2CC[C@H]3[C@]4(C)C[C@H](OC5OC(CO)C(OS(=O)(=O)O)C(OS(=O)(=O)O)C5OC(=O)CC(C)C)C[C@@H](C(=O)O)[C@H]4CC[C@]3(C2)[C@H]1O (stereo not given in full),102
15,CNC(Cc1c[nH]c2ccccc12)C(=O)O (stereo not given),108
16,O=C1OCCN1/N=C/c1ccc([N+](=O)[O-])o1,104
17,C[C@@H]1CC[C@@]2(NC1)O[C@H]1C[C@H]3C4CC=C5C[C@@H](O)CC[C@]5(C)C4CC[C@]3(C)C1[C@@H]2C (stereo not given in full),118
18,C[C@@H]1C(=O)OC2[C@H](O)C34[C@@H]5OC(=O)[C@@]3(O[C@@H]3OC(=O)[C@H](O)[C@@]34[C@H](C(C)(C)C)[C@H]5O)[C@]21O (stereo not given in full),116
19,CCC(C)C(=O)O[C@H]1[C@H](O)C2C(CN3CC(C)CCC3[C@@]2(C)O)C2C[C@]34O[C@]5(O)C(OC(=O)C(C)(O)C(C)O)CC[C@@]3(C)C5C(OC(C)=O)[C@@H](OC(C)=O)C4[C@@]21O (stereo not given in full),107
20,CC(=O)C1=C(O)C2C3c4c[nH]c5cccc(c45)CC3C(C)(C)N2C1=O (stereo not given),102
21,CC[C@]12CCCN3CCc4c(n(c5ccccc45)[C@](O)(C(=O)OC)C1)[C@@H]32,115
22,O=C(O)P(=O)(O)O,112
23,CC1(C)N([O-])[N+](=O)C1(C)Br (stereo not given),96.6
24,CC1(C)C2C[C@@H](O)[C@]3(C)C(CC[C@@]4(C)[C@H](c5ccoc5)OC(=O)[C@H]5O[C@]543)[C@@]2(C)[C@@H](O)C[C@H]1O (stereo not given in full),124
25,C[C@]12CCC3C(CC[C@H]4CC(=O)CC[C@]34C)C1CCC2=O (stereo not given in full),94.5
26,c1cc2c(cc1[C@H]1OC[C@H]3[C@@H]1CO[C@H]3c1ccc3c(c1)OCO3)OCO2,120

# System: Aerobactin synthetase IucA (Klebsiella pneumoniae, hypervirulent)
# Experiment: IucA enzyme inhibition, biochemical, LOPAC library, absorbance readout (AID 1346212);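 note: 100% = no compound wells and 0% = no enzyme wells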
# Conditions: IucA enzyme assay, absorbance (OD) readout; active compounds read low; concentration not given here
row,SMILES,remaining activity [%]
1,COC(=O)c1c(-c2cc(OC)c(OC)c(OC)c2)c2ccc(OCc3ccccn3)cc2c(=O)n1-c1ccc(N)cc1,86.8
2,Cc1cc(O)c2c(c1)C(=O)c1cc(O)cc(O)c1C2=O,76.7
3,NC(N)=NC(=O)Cc1c(Cl)cccc1Cl,119
4,N[C@H](C(=O)O)[C@H](O)C(=O)O,106
5,CO/N=C(\C(=O)N[C@@H]1C(=O)N2C(C(=O)O)=C(COC(C)=O)CS[C@H]12)c1csc(N)n1 (stereo in doubt),123
6,Cc1cc2c(cc1Cl)N(C(=O)Nc1ccc(Oc3cccnc3C)nc1)CC2,103
7,NC(=Nc1ccccc1)NC(=O)c1nc(Cl)c(N)nc1N,105
8,CNC(=O)c1cc2c(cn1)[nH]c1ccccc12,97.3
9,CCN(CC)CCOC(=O)c1cc(Cl)c(N)cc1OC,103
10,N#Cc1c(-c2ccccc2)no[n+]1[O-],125
11,O=C(c1ccc2c(c1)OCCO2)N1CCCCC1,87.4
12,O=C1c2ccccc2-c2n[nH]c3cccc1c23,88.6
13,O=C(O)/C=C/C(O)c1ccc(Cl)cc1 (stereo not given),120
14,CC(C)[C@H](NC(=O)OCc1ccccc1)C(=O)N[C@H](C=O)Cc1ccccc1 (Cbz-Val-Phe-aldehyde),106
